PMC7862700, “An all-to-all approach to the identification of sequence-specific readers for epigenetic DNA modifications on cytosine”

How the values were obtained:
Test in all cases: DAPPL (digital affinity profiling via proximity ligation, sequencing); 10 mM Tris-HCl pH 7.5, 50 mM NaCl, 1 mM DTT, 4% glycerol, room temperature, 30 min; GST-TFs on glutathione beads, 16-mer random dsDNA library, 0.1% formaldehyde crosslink after washing; high values mean tight binding
[1] = biological target: T1, FLI1 (Homo sapiens, UniProt Q01543 1-452); settings: protein: recombinant; tags: N-terminal GST; dsDNA, one strand shown
T1 sequence: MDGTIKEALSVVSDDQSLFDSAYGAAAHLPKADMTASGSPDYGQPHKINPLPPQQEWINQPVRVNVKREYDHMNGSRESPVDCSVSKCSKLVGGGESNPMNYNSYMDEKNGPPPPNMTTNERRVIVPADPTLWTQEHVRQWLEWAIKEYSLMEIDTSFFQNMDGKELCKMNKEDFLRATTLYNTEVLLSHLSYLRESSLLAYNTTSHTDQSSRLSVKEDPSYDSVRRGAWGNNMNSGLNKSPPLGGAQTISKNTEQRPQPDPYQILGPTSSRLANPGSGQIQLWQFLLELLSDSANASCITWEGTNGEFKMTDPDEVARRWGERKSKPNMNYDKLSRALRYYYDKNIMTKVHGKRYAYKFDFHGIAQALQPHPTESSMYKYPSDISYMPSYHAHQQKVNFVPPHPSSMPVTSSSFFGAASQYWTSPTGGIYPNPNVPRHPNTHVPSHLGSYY
Procedure, shortened: (§1)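 Sequencing on an Illumina NextSeq500 followed washing, crosslinking with 0.1% formaldehyde, proximity ligation (BsaI/T4 ligase, 1 h, 37 °C) and PCR amplification of pools that had been incubated for 30 min at room temperature with 200 nmole of a random double-stranded 16-mer DNA library in Tris/NaCl/DTT/glycerol buffer. Each pool held DNA-barcoded human transcription factors, expressed in yeast as GST fusions and captured on glutathione beads, plus a tag-only sample. Binding signal is a hexamer's read frequency for a factor divided by its frequency in the tag-only sample.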

[2] = biological target: T2, ELK1 (Homo sapiens, UniProt P19419 1-428); settings: protein: recombinant; tags: N-terminal GST; dsDNA, one strand shown
T2 sequence: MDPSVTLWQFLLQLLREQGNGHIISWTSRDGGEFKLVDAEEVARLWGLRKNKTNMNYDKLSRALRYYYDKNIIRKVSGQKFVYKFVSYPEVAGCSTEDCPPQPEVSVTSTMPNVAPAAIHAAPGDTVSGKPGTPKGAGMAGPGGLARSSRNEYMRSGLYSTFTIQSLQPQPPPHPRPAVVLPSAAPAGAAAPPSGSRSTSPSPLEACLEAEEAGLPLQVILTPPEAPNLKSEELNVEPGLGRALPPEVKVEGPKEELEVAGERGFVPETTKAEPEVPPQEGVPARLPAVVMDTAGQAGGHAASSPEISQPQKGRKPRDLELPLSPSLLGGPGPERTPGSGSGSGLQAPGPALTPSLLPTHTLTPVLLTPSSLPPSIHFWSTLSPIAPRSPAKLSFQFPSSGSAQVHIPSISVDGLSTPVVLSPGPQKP
Procedure, shortened: as §1

[3] = biological target: T3, GABPA (Homo sapiens, UniProt Q06546 1-454); settings: protein: recombinant; tags: N-terminal GST; dsDNA, one strand shown
T3 sequence: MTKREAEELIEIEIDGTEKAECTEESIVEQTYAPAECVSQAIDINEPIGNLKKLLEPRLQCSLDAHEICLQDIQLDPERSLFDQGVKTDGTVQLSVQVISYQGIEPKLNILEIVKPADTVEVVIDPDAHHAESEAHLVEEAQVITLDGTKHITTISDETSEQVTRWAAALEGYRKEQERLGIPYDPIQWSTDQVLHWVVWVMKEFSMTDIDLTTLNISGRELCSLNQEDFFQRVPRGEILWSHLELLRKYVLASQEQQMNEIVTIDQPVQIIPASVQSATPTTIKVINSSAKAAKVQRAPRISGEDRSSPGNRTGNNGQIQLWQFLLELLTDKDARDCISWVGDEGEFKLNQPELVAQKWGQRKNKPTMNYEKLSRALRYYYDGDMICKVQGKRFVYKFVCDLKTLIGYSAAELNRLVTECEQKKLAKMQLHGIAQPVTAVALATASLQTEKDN
Procedure, shortened: as §1

[4] = biological target: T4, ERG (Homo sapiens, UniProt P11308 1-479); settings: protein: recombinant; tags: N-terminal GST; dsDNA, one strand shown
T4 sequence: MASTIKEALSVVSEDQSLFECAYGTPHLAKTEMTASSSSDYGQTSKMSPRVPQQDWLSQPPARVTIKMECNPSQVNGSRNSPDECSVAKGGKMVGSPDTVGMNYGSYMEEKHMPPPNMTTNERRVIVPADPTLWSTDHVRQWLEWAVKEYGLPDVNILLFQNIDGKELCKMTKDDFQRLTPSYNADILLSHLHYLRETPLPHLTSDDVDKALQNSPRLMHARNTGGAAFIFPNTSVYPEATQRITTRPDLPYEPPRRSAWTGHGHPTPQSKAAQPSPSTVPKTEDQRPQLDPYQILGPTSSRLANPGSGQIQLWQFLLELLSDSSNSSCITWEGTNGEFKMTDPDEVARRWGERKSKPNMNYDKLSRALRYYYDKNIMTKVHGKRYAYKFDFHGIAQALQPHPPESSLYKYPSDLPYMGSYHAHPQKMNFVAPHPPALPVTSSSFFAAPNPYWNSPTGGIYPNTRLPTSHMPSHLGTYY
Procedure, shortened: as §1

[5] = biological target: ELF1 (Homo sapiens, UniProt P32519 1-619); settings: protein: recombinant; tags: N-terminal GST; dsDNA, one strand shown
Sequence of ELF1 (P32519 whole entry): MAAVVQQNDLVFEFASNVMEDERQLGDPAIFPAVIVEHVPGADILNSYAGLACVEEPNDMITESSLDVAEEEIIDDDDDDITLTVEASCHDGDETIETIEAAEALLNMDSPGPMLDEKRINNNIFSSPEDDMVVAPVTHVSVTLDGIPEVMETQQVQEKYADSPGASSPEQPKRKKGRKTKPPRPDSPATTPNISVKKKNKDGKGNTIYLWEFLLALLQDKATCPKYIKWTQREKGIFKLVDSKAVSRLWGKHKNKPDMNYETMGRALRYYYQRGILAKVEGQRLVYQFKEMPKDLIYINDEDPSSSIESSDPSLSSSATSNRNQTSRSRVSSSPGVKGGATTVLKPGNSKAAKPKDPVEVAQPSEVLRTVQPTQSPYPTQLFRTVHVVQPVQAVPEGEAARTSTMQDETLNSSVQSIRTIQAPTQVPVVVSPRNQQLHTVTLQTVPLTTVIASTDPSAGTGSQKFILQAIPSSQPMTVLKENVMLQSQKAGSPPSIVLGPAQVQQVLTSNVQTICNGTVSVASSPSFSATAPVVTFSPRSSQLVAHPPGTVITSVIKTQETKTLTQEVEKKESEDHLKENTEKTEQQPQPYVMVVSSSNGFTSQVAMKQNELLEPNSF
Procedure, shortened: as §1

[6] = biological target: T5, EHF (Homo sapiens, UniProt Q9NZC4 1-300); settings: protein: recombinant; tags: N-terminal GST; dsDNA, one strand shown
T5 sequence: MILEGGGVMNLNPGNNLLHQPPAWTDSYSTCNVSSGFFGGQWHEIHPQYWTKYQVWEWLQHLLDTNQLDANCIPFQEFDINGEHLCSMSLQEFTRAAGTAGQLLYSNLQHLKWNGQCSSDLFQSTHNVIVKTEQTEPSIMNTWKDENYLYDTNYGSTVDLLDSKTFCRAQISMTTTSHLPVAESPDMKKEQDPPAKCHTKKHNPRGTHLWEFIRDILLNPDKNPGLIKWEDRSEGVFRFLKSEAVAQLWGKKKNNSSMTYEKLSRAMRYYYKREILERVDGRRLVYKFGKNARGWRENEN
Procedure, shortened: as §1

[7] = biological target: SPI1 (Homo sapiens, UniProt P17947 1-270); settings: protein: recombinant; tags: N-terminal GST; dsDNA, one strand shown
Procedure, shortened: as §1

[8] = biological target: SPIB (Homo sapiens, UniProt Q01892 1-262); settings: protein: recombinant; tags: N-terminal GST; dsDNA, one strand shown
Sequence of SPIB (Q01892 whole entry): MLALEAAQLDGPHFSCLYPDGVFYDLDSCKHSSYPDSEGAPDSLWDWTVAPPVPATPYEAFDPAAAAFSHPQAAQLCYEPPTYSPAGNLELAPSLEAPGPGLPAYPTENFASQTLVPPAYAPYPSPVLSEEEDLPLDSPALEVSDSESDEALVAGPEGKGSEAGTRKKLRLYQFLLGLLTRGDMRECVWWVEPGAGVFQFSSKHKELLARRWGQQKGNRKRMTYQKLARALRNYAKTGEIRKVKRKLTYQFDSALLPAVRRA
Procedure, shortened: as §1

[9] = biological target: T6, ELK3 (Homo sapiens, UniProt P41970 1-407); settings: protein: recombinant; tags: N-terminal GST; dsDNA, one strand shown
T6 sequence: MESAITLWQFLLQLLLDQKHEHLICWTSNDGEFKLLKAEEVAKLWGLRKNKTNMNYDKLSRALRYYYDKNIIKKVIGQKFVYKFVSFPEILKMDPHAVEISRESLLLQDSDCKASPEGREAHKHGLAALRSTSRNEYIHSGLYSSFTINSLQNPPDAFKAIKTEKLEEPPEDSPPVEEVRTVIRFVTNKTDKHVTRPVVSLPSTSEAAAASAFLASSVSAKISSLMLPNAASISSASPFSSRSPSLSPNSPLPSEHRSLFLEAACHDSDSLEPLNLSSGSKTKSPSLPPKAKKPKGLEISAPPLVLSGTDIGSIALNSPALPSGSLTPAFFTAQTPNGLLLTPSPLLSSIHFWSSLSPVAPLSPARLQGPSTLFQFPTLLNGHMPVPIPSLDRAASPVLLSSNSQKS
Procedure, shortened: as §1

[10] = biological target: T7, FEV (Homo sapiens, UniProt Q99581 1-238); settings: protein: recombinant; tags: N-terminal GST; dsDNA, one strand shown
T7 sequence: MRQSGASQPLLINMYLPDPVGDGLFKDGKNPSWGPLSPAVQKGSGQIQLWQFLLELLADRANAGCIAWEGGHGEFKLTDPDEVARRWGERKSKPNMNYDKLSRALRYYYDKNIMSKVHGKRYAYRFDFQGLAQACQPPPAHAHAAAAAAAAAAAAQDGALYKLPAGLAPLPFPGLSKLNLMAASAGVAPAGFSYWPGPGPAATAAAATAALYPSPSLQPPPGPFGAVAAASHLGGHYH
Procedure, shortened: as §1

[11] = biological target: ETV5 (Homo sapiens, UniProt P41161 1-510); settings: protein: recombinant; tags: N-terminal GST; dsDNA, one strand shown
Sequence of ETV5 (P41161 whole entry): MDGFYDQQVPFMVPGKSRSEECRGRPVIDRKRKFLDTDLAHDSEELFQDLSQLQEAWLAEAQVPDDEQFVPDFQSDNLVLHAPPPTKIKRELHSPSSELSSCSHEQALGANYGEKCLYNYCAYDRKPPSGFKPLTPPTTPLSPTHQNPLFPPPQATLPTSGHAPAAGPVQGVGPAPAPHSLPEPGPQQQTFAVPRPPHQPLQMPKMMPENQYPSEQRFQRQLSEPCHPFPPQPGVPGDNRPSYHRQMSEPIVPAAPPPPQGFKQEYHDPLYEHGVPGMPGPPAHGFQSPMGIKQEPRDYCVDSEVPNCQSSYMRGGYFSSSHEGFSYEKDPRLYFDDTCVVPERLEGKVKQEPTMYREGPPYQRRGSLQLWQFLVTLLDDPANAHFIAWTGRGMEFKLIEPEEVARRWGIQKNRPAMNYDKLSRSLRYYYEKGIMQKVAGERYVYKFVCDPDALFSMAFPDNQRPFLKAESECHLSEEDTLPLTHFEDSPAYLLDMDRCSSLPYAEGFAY
Procedure, shortened: as §1

[12] = biological target: HSF1 (Homo sapiens, UniProt Q00613 1-529); settings: protein: recombinant; tags: N-terminal GST; chain copies: 3; dsDNA, one strand shown
Sequence of HSF1 (Q00613 whole entry): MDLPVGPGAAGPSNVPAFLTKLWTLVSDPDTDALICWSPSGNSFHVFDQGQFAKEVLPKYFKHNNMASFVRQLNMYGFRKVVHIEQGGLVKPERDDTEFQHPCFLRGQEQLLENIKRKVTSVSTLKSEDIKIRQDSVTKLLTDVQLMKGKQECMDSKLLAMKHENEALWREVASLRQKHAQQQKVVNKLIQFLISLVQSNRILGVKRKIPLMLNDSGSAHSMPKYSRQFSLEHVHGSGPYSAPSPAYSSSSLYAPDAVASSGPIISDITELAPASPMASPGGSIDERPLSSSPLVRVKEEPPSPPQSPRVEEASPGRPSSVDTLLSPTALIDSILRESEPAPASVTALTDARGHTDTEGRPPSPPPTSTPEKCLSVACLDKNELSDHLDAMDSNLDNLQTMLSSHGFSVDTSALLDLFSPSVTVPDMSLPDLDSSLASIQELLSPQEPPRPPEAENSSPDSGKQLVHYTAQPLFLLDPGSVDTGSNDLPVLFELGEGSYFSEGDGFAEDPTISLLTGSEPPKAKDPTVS
Procedure, shortened: as §1

[13] = biological target: T8, SPIC (Homo sapiens, UniProt Q8N5J4 1-248); settings: protein: recombinant; tags: N-terminal GST; dsDNA, one strand shown
T8 sequence: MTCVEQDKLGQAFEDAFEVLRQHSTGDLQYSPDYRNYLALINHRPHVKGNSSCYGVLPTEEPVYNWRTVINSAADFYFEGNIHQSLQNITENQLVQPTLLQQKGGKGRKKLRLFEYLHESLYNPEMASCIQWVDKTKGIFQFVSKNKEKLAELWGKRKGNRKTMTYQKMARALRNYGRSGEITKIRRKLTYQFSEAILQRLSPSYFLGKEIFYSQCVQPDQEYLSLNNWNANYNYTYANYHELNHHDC
Procedure, shortened: as §1

[14] = biological target: ELF4 (Homo sapiens, UniProt Q99607 1-663); settings: protein: recombinant; tags: N-terminal GST; dsDNA, one strand shown
Sequence of ELF4 (Q99607 whole entry): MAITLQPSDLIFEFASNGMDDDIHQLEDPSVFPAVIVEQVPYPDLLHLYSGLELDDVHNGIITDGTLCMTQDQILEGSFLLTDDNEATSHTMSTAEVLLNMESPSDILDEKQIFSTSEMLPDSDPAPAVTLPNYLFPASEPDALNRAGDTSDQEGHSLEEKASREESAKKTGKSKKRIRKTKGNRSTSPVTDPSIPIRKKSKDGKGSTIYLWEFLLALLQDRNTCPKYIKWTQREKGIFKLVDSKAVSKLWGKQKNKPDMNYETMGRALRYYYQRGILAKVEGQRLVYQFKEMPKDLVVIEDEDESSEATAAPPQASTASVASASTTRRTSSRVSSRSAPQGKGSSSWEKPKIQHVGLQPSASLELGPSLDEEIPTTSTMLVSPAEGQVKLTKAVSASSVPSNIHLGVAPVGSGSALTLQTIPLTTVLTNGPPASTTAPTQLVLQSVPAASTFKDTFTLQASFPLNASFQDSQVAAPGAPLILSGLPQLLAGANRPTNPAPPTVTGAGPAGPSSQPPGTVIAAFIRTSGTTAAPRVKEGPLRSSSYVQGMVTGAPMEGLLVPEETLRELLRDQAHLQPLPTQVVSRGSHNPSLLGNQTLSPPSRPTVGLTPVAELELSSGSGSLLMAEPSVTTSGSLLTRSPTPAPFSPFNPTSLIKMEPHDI
Procedure, shortened: as §1

[15] = biological target: T9, ELK4 (Homo sapiens, UniProt P28324-2 1-405); settings: protein: recombinant; tags: N-terminal GST; dsDNA, one strand shown
T9 sequence: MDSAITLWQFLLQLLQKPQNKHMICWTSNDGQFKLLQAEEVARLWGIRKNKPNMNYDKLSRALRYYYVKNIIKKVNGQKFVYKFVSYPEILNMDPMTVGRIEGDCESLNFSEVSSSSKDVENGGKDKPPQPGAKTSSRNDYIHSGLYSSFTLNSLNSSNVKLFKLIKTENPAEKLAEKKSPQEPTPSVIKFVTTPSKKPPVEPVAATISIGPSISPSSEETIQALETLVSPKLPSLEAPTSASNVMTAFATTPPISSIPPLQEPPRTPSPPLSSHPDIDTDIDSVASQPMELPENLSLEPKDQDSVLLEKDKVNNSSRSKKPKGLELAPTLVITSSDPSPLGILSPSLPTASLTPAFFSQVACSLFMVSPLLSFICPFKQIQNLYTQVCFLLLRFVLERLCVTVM
Procedure, shortened: as §1

[16] = biological target: T10, ETV2 (Homo sapiens, UniProt O00321 1-342); settings: protein: recombinant; tags: N-terminal GST; dsDNA, one strand shown
T10 sequence: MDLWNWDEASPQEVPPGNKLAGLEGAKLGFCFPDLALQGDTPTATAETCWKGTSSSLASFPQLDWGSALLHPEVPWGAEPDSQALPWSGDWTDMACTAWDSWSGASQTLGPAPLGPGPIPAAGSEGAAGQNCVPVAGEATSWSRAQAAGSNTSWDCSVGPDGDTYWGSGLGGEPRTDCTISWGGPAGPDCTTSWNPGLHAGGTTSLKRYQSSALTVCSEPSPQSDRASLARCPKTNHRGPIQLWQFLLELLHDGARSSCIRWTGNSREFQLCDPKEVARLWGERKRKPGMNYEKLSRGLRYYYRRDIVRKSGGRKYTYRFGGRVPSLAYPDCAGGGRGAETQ
Procedure, shortened: as §1

[17] = biological target: T11, ELF3 (Homo sapiens, UniProt P78545 1-371); settings: protein: recombinant; tags: N-terminal GST; dsDNA, one strand shown
T11 sequence: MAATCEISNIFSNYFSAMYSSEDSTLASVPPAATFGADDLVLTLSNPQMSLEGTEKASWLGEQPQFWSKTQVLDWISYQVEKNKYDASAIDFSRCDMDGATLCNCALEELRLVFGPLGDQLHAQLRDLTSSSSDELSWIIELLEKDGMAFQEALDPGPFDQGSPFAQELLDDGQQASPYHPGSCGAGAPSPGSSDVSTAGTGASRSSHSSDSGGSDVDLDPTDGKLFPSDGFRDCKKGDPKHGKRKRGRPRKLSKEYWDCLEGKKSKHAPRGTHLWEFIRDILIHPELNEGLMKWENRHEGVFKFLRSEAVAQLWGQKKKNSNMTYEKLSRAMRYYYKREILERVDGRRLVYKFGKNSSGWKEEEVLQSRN
Procedure, shortened: as §1

[18] = biological target: CRX (Homo sapiens, UniProt O43186 1-299); settings: protein: recombinant; tags: N-terminal GST; dsDNA, one strand shown
Sequence of CRX (O43186 whole entry): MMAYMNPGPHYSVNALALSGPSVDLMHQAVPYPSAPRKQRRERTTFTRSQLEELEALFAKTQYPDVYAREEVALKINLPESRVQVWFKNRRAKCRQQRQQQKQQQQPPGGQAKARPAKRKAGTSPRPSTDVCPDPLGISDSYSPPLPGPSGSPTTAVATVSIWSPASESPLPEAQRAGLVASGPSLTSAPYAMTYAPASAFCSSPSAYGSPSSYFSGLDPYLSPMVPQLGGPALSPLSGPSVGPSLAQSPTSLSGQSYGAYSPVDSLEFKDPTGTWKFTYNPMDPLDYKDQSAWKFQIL
Procedure, shortened: as §1

[19] = biological target: ETV1 (Homo sapiens, UniProt P50549 1-477); settings: protein: recombinant; tags: N-terminal GST; dsDNA, one strand shown
Sequence of ETV1 (P50549 whole entry): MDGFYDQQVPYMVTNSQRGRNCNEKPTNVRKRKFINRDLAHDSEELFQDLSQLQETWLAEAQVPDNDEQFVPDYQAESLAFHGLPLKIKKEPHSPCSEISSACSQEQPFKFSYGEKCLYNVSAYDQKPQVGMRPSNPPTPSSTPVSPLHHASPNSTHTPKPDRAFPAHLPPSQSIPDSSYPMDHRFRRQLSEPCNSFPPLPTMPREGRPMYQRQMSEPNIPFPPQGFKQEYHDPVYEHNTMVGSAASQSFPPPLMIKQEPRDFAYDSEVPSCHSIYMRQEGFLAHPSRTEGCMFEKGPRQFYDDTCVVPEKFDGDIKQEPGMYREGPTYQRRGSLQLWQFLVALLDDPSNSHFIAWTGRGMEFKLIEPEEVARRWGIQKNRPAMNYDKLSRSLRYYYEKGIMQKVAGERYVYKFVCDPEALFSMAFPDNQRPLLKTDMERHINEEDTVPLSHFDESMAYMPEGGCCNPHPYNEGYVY
Procedure, shortened: as §1

ACCTAC
binding signal [1]: 1.22 fold enrichment (6-mer frequency, TF over GST control) | binding signal [2]: 1.2 fold enrichment (6-mer frequency, TF over GST control) | binding signal [3]: 1.21 fold enrichment (6-mer frequency, TF over GST control) | binding signal [4]: 1.1 fold enrichment (6-mer frequency, TF over GST control) | binding signal [5]: 1.27 fold enrichment (6-mer frequency, TF over GST control) | binding signal [6]: 1.21 fold enrichment (6-mer frequency, TF over GST control) | binding signal [7]: 1.18 fold enrichment (6-mer frequency, TF over GST control) | binding signal [8]: 1.23 fold enrichment (6-mer frequency, TF over GST control) | binding signal [9]: 1.13 fold enrichment (6-mer frequency, TF over GST control) | binding signal [10]: 1.17 fold enrichment (6-mer frequency, TF over GST control) | binding signal [11]: 1.13 fold enrichment (6-mer frequency, TF over GST control) | binding signal [12]: 1.07 fold enrichment (6-mer frequency, TF over GST control) | binding signal [13]: 1.13 fold enrichment (6-mer frequency, TF over GST control) | binding signal [14]: 1.24 fold enrichment (6-mer frequency, TF over GST control) | binding signal [15]: 1.22 fold enrichment (6-mer frequency, TF over GST control) | binding signal [16]: 1.23 fold enrichment (6-mer frequency, TF over GST control) | binding signal [17]: 1.29 fold enrichment (6-mer frequency, TF over GST control) | binding signal [18]: 1.02 fold enrichment (6-mer frequency, TF over GST control) | binding signal [19]: 1.23 fold enrichment (6-mer frequency, TF over GST control)
